Source: PubChem BioAssay (Johns Hopkins Ion Channel Center)
KCNQ2 inh: inhibitors of rat KCNQ2 potassium channel | O88943 | hit rate 1.1% among 310,000 | B-score at 10 µM | CHO-K1 KCNQ2, FluxOR thallium flux, 20 min; stronger effect = lower value;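 active = fluorescence ratio B-score at most minus 3 library SDs, with starting brightness B-score within 2 library SDs, cut at about -5.5 in these data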
Target sequence (O88943 whole entry, looked up): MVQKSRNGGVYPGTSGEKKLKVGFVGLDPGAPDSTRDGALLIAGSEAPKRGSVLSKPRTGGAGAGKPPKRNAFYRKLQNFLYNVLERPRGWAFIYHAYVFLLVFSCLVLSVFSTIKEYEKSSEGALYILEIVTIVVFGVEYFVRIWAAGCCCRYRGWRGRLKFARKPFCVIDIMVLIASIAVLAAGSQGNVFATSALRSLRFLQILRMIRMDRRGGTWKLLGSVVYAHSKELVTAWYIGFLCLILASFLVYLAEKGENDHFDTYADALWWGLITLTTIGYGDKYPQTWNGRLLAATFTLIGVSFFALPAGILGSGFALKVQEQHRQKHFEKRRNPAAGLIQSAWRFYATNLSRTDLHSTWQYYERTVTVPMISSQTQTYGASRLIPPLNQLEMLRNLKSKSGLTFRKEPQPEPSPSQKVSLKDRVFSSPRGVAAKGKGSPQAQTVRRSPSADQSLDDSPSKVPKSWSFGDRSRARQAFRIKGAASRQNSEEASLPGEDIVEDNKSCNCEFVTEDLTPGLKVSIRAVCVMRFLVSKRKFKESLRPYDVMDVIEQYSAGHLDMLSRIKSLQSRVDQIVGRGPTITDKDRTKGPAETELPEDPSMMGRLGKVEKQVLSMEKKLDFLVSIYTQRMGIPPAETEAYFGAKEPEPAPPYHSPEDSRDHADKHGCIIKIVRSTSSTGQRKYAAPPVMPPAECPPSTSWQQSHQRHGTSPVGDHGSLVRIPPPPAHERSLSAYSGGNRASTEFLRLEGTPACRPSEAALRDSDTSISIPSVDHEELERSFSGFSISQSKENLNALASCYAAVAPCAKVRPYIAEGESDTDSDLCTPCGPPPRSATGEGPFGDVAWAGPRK
KCNQ2 enhance: KCNQ2 (rat) channel potentiation; O88943; hit rate 0.54% among 310,000; CHO-K1 KCNQ2, FluxOR thallium flux fluorescence; stronger effect = higher value; B-score at 10 µM;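 active = fluorescence ratio B-score at least 3 SD of library B-scores, with initial fluorescence B-score within 3 of them, cut at about 5.3 in these data; same plate scores as AID 2156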;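 note: B-score of peak minus minimum over baseline fluorescence ratio after K+ and Tl+ stimulus; positive B-score means potentiation of KCNQ2 with more thallium influx and brighter signal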
Numbers stand for hits; . = inactive; / = no result shown. Hits are enriched below; roughly 1.6% of the tested compounds scored in any of these assays.

SMILES	KCNQ2 inh	KCNQ2 enhance
COc1ccccc1N(Cc1ccccc1)S(=O)(=O)c1cccc(C(=O)Nc2cccc(C)n2)c1	-6.44	.
Cc1ccc(N(Cc2ccco2)C(=O)c2ccc(N3CCCCC3)c([N+](=O)[O-])c2)cc1	-7.1	.
O=c1cc(CO)occ1OCc1cccc(F)c1	.	/
CCOC(=O)c1c(C)n(C)c2ccc(OCC(O)CNC(CC)CO)cc12 (centres undefined)	.	.
Cc1ccc(C2C(=O)N(C3CCC(C)CC3)CC(=O)N2C2CC2)cc1 (centres undefined)	.	/
O=C(Nc1ccccc1)c1c2c(nc3ccccc13)CCCC2	-8.18	.
Cc1cc([N+](=O)[O-])ccc1NC(=O)C[n+]1ccc(N(C)C)cc1	.	/
COc1ccc(CNC(=O)C(OC(=O)c2ccco2)c2ccc(F)cc2)cc1 (centres undefined)	.	.
O=C/C(=C\Nc1ccc(Cl)cn1)c1nc2cc(Cl)ccc2o1	.	/
CCCCN(C)CC(O)Cn1cc(/C=C/C(=O)c2ccc(OCC)cc2)c2ccccc21 (centres undefined)	-6.74	.
Cc1cc(C)cc(NS(=O)(=O)c2cc(Br)cnc2N)c1	.	/
O=C(C1=C[C@H](C2CCCCC2)C[C@H](OCc2ccc(CO)cc2)O1)N1CCN(Cc2ccccc2)CC1	-6.71	.
COc1ccc(N2C(=O)N[C@@H](Cc3ccccc3)C2=O)cc1OC	.	.
COc1ccc(N2C(=O)CC(N3CCC(O)(c4ccc(Br)cc4)CC3)C2=O)cc1 (centres undefined)	.	.
CC(=O)C[C@H]1c2cc(C(F)(F)F)ccc2S(=O)(=O)N1Cc1ccccc1	.	.
CC(C)(C)c1ccc(OCCN2CCCC2)cc1	.	/
CC(C)=CCc1c(O)cc2c(c1O)C(=O)CC(c1ccccc1)O2 (centres undefined)	.	.
Cc1ccc(C(=O)N(Nc2nc3ccccc3s2)C(=O)c2ccc(C)cc2)cc1	.	/
CCOc1ccccc1NC(=O)C(OC(=O)c1cc(C)oc1C)c1ccccc1 (centres undefined)	-5.82	.
CC1C(=O)C(C)C(c2ccc(Br)cc2)NC1c1ccc(Br)cc1 (centres undefined)	-6.3	.
O=C(c1ccco1)N1CCN(C(=O)C2CCCN(S(=O)(=O)Cc3ccccc3)C2)CC1 (centres undefined)	.	.
COc1ccc(F)cc1S(=O)(=O)N1CCN(c2ccccn2)CC1	.	/
NS(=O)(=O)c1cc2c(cc1C(F)(F)F)NC(Cc1ccccc1)NS2(=O)=O (centres undefined)	.	.
CC(C)CC(O)(c1ccccc1)C(CN1CCOCC1)c1ccccc1 (centres undefined)	.	/
Cc1ccccc1OCC(=O)Nc1ccccc1N1CCC(C)CC1	-6.2	.
SMILES	KCNQ2 inh	KCNQ2 enhance
Cc1cc(NC(=O)c2cccc(S(=O)(=O)N3c4ccccc4CC3C)c2)no1 (centres undefined)	.	/
COc1cc(/C=N/n2c(=S)[nH]nc(C)c2=O)cc([N+](=O)[O-])c1O	.	/
Nc1nc(SCC(=O)Nc2cccc(Oc3ccccc3)c2)n[nH]1	.	6.44
CC1CCc2sc(C(=O)NC(C)C3CCCO3)cc2C1 (centres undefined)	-6.08	.
CCc1ccc2c(c1)C1(NN=C(c3cccc4ccccc34)S1)C(=O)N2 (centres undefined)	-14	.
Cc1ccc(CNC(=O)NC23CC4CC(CC(C4)C2)C3)cc1	.	11
O=C(Nc1ccccc1N1CCCC1)c1cc(Cl)ccc1Cl	-5.74	.
COC(=O)C1=C(C)C(c2ccc(OC)cc2OC)NC(=O)N1 (centres undefined)	.	/
CC[C@@H](NS(=O)(=O)c1ccc(C)cc1)C(=O)Oc1ccc2c3c(c(=O)oc2c1)CCC3	.	.
COc1ccc(C(C)C)cc1S(=O)(=O)N1CCC(C(=O)N2CCN(C)CC2)CC1	.	/
O=C(Nc1ccc(N2CCOCC2)cc1)c1cc(-c2ccncc2)nc2ccccc12	.	/
Cc1cccc(NC(=O)CCNC(=O)c2ccco2)c1C	.	/
O=C(CCSc1ccccc1)N1CCOCC1	.	/
Clc1ccccc1CSC1=NCCCN1	.	/
COc1ccccc1N1CCN(C(=O)COc2ccc(Cl)cc2Br)CC1	.	/
CC1CCCC(C)N1/N=C/c1cc(Br)cc(Br)c1O (centres undefined)	.	/
CC1CCC(NC(=O)c2cccc(S(=O)(=O)N3CCN(c4ccccc4)CC3)c2)CC1 (centres undefined)	.	/
CCC(=O)N(CCC1(c2ccccc2OC)CCOC(C(C)C)C1)Cc1ccco1 (centres undefined)	-5.83	.
CCN(CC)CC(=O)N1c2ccccc2Sc2ccccc21	.	.
CC1CCN(c2c([N+](=O)[O-])nn(-c3ccc4c(c3)OCCO4)[n+]2[O-])CC1	-5.6	.
COc1ccc(/C=C/C(=O)CC(O)(c2ccccc2)C(F)(F)F)cc1 (centres undefined)	.	/
O=C(NCC1CCN(Cc2ccc(Cl)cc2)CC1)C1CCCN(c2ncnc3c2nc2n3CCCCC2)C1 (centres undefined)	-6.57	.
CCOc1cc(CNc2ccc(N(C)C)cc2)cc(Br)c1OCC(=O)NC(C)(C)C	.	/
CCOc1ccc(C(=O)NCC(c2ccco2)N2CCc3ccccc3C2)cc1 (centres undefined)	-6.37	.
C=C(C)c1cccc(C(C)(C)NC(=O)NC2CCN(Cc3ccccc3)CC2)c1	.	.
SMILES	KCNQ2 inh	KCNQ2 enhance
Cc1[nH]c(C)c(S(=O)(=O)NCc2ccc(OC(C)C)cc2)c1C(=O)N1CCCC1	-5.65	.
CC(NC(=O)CSc1nc2c(c(C(F)(F)F)n1)CCc1ccccc1-2)c1ccccc1 (centres undefined)	.	/
COc1ccc(CN(CC(O)COc2cccc3[nH]cc(C)c23)C(C)(C)C)cc1 (centres undefined)	-5.9	.
CC1(C(=O)O)CCC(C(=O)N2CCCCC2)C1(C)C (centres undefined)	.	.
CC(C)(C)SCCNC(=O)COc1ccc(Cl)cc1	.	/
Cc1cc(Cl)n2c(nc3cc(F)c(F)cc32)c1C#N	-13	.
N#C/C(=C/c1ccc(N2CCCCCC2)o1)c1cccc(F)c1	.	/
O=C1NC(=O)/C(=C\c2ccccc2OCc2ccc([N+](=O)[O-])cc2)N1	.	.
COc1ccc(N2C(=O)CSC23C(=O)N2c4c(cccc43)C(C)=CC2(C)C)cc1 (centres undefined)	-6.2	.
O=C(NCc1ccc2c(c1)OCO2)C1CCN(S(=O)(=O)c2ccc(Br)s2)CC1	.	17.4
COc1ccccc1N=Nc1nc(-c2ccccc2)c(-c2ccccc2)[nH]1	.	/
Cc1cccc(C(=O)NCCN2CCOCC2)c1[N+](=O)[O-]	.	.
O=c1ccc2cc3c([nH]c4ccc(Br)cc43)oc-2c1O	.	9.7
CCCN(CC1CC1)C(=O)CSc1ncnc2sc(C)c(C)c12	-6.3	.
CCc1ccc(C(=O)NNc2ccc(S(N)(=O)=O)cc2)cc1	.	/
CN(CC(=O)Nc1ccc(F)cc1)C(=O)COC(=O)COc1ccc(C#N)cc1	.	.
O=S(=O)(c1ccccc1)N1CCN(c2ncnc3sc(-c4ccccc4)cc23)CC1	.	/
CCN(CC)C(=O)c1sc(NC(=O)c2cccnc2)c(C(=O)OC)c1C	.	.
COc1ccc(NC(=O)NC2(C(=O)N3CCOCC3)CCCCC2)cc1	.	.
Cc1ccccc1CC(=O)NCC1CCCCC1	.	.
COc1ccc(CSc2nnc(-c3ccncc3)n2C)cc1F	.	/
C/C(=C\C(=O)c1ccccc1)NNc1nc2ccccc2s1	-5.7	.
O=C(NC1CCCc2ccccc21)c1ccccc1Cl (centres undefined)	.	/
COc1ccc2nc(N=Nc3ccc(O)c4ccccc34)sc2c1	.	9.32
CCCCN(CCCC)CC1OCc2ccccc2CO1	.	/
O=C(C1=C[C@H](C2CCCCC2)C[C@H](OCCCCO)O1)N1CCOCC1	.	.
CCCCNC(=O)c1onc(CSc2cc(C)cc(C)c2)c1C(=O)NCCCC	-5.6	.
